The nature of test [1]: qHTS for differential inhibitors of proliferation of Plasmodium falciparum line Dd2 (AID 1882). Also: nearly all actives have a fitted effect of over 65% in size. Also: potency is read from the fitted curve at half-maximal effect. As to conditions: Potency: Plasmodium falciparum Dd2 proliferation inhibition. A digest of the protocol: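 Dd2-infected erythrocytes (0.3% parasitemia, 2.5% hematocrit final) incubated with compound 72 h at 37 C, 5% CO2; lysed with saponin/Triton buffer containing SYBR Green I, incubated overnight in the dark, then read by fluorescence (485/535 nm). Normalized to 0.29 uM artemisinin and DMSO.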

Test [2] can be described thus: qHTS for differential inhibitors of proliferation of Plasmodium falciparum line W2 (AID 1883).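 Also: potency is read from the fitted curve at half-maximal effect; parasites grown with compound for 72 h before lysis and staining.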 As to conditions: Potency: Plasmodium falciparum W2 proliferation inhibition. On the technique in general: qHTS replaces the single test concentration by a dilution series.
The target in test [3] is Ferritin light chain (Equus caballus) (UniProt P02791). Briefly: qHTS Validation Assay for Identification of Novel General Anesthetics (AID 2323). Also: series mostly up to about 77 µM. A digest of the protocol:
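Horse-spleen apoferritin (10 uM) in PBS with 50% saturated 1-aminoanthracene; compounds pin-transferred, 10 min at room temperature. Fluorescence read at 380/535 nm, normalized to free 1-AMA and 1-AMA/apoferritin values; four-parameter Hill fit.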

Test [4] deals with ATP-dependent DNA helicase Q1 (Homo sapiens) (UniProt P46063). Briefly: qHTS Validation Assay for Inhibitors of RecQ-Like Dna Helicase 1 (RECQ1) (AID 2353). A digest of the protocol: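 50 nM RECQ1T1 preincubated 15 min with compound in Tris pH 8.0 buffer with MgCl2, DTT, Tween-20 and 2.5 ug/ml poly(dI-dC); started with 200 nM TAMRA/BHQ-2 forked duplex and 2 mM ATP. Unwinding read as fluorescence (525/598 nm), two reads 2 h apart.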

The nature of test [5]: Cytometric Cell-Based qHTS for Inhibitors of the mTORC1 Signaling Pathway in MEF (Tsc2-/-, p53-/-) Cells (AID 2660).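 Also: percent of cells above a phospho-rpS6 to PI ratio cutoff in each well; series mostly up to about 38 µM.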 A digest of the protocol: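 Immunofluorescence qHTS of rpS6 Ser235/236 phosphorylation: MEFs (Tsc2-/-, p53-/-) treated 24 h, 37 C, in DMEM + 10% FBS. Alexa-488 signal normalized to PI count, referenced to rapamycin (7.5 nM) and DMSO; PI cell number recorded for viability.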

A short description of test [6]: High Content Imaging Cell-Based qHTS for Inhibitors of the mTORC1 Signaling Pathway in MEF (Tsc2-/-, p53-/-) Cells (AID 2666). A digest of the protocol: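 Phospho-rpS6 (Ser235/236) immunofluorescence, normalized and scored as % positive cells using rapamycin and DMSO controls, was read in empty-vector Tsc2-/-, p53-/- MEFs after 24 h compound exposure at 37 C; propidium iodide counted cells.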

A short description of test [7]: Cytometry Cell-Based qHTS for Inhibitors of the mTORC1 Signaling Pathway in MEF cells (AID 2668).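 Also: Tsc2-/- p53-/- mouse embryonic fibroblasts stably re-expressing wild-type Tsc2; percent cells positive for phospho-rpS6 Ser235/236 relative to propidium iodide stain; series mostly up to about 38 µM.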 A digest of the protocol:
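MEFs (Tsc2-/-, p53-/- stably expressing WT Tsc2) treated 24 h at 37 degree Celsius, fixed, stained with Alexa-488 anti-phospho-rpS6 Ser235/236 and propidium iodide; Acumen laser scanning. Reported as % positive cells, phospho-S6 normalized to PI.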

Test [8] in a line: Validation screen for small molecules that induce DNA re-replication in MCF 10A normal breast cells (AID 463097). Also: nearly all actives have a fitted effect of over 60% in size. A digest of the protocol:
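MCF 10A cells exposed to compound 48 hr at 37 C, 5% CO2, then Hoechst-stained 40 min. Laser-scanning imaging of nuclear DNA content (405 nm ex, 500-530 nm em); re-replication scored as rise in nuclei with elevated fluorescence intensity.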

Test [9] deals with Ubiquitin carboxyl-terminal hydrolase 2 (Homo sapiens) (UniProt O75604). Put plainly: qHTS Validation Assay for Inhibitors of Ubiquitin-specific Protease USP2a Using CHOP2 as the Reporter (AID 463106). A digest of the protocol:
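USP2 core (10 nM final) was preincubated with compound 30 min at RT in pH 8.0 Tris/CaCl2/beta-ME/CHAPS buffer. Ub-CHOP2 and reporter substrate (25 nM final each) were then added, with fluorescence (Ex 485/Em 531) read after 60 min. Data were normalized to NEM full inhibition and fitted to concentration-response curves.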

The target of test [10] is DNA polymerase III PolC-type (Bacillus subtilis (strain 168)) (UniProt P13267). Briefly: qHTS Validation Assay for the Inhibitors of DNA Replication in Gram-Positive Bacteria (AID 485295).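 Also: PicoGreen fluorescence of double-stranded DNA made on primed circular M13 template; series mostly up to about 57 µM.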 A digest of the protocol: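 Reconstituted B. subtilis Pol III holoenzyme (PolC, beta clamp, SSB, primase) preincubated with compound, then M13Gori single-stranded circular template with dNTPs/NTPs added; room temperature reaction. Stopped with EDTA/PicoGreen; dsDNA fluorescence read, EDTA as full-inhibition control.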

For test [11], the target named is Tumor susceptibility gene 101 protein (Homo sapiens) (UniProt Q99816). Put plainly: qHTS Validation Assay for Iinhibitors of HIV-1 Budding by Blocking the Interaction of PTAP/TSG101 (AID 485342; calls by dose curve). A digest of the protocol: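 Tsg101 binding domain (10 uM) with FITC-labeled PTAP peptide (50 nM) in HEPES pH 7.5 buffer, 20 min at r.t. with compounds. Binding measured by fluorescence polarization.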

In test [12] the target is Beta-2 adrenergic receptor (Homo sapiens) (UniProt P07550). Put plainly: qHTS validation assay of beta-arrestin-biased ligands of beta2-adrenergic receptor (AID 485366). A digest of the protocol:
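Arrestin-recruitment (Tango) reporter: ligand-bound beta2-AR recruits beta-arrestin, releasing tTA, which upregulates luciferase. Titrations of up to 46 microM incubated 18 hr at 37 degrees C before luminescent readout.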

The nature of test [13]: qHTS for differential inhibitors of proliferation of Plasmodium falciparum line HB3 (AID 1886).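 Also: parasites grown with compound for 72 h before SYBR Green readout.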 As to conditions: Potency: Plasmodium falciparum HB3 proliferation inhibition.
A short description of test [14]: High Content Imaging Cell-Based qHTS for Inhibitors of the mTORC1 Signaling Pathway in MEF Cells (AID 2667).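 Also: Tsc2-/- p53-/- MEFs stably re-expressing wild-type Tsc2 exposed 24 h; series mostly up to about 38 µM.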 A digest of the protocol: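 WT MEFs (Tsc2-/-, p53-/- re-expressing Tsc2), in DMEM + 10% FBS, were treated with compound for 24 h at 37 C. Cells were then fixed and stained for phospho-rpS6 Ser235/236 with propidium iodide as cell count. Values are % positive cells, with thresholds set against rapamycin-treated cells.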

Test [15] is described as follows: qHTS Assay for Modulators of Human Peripheral Myelin Protein 22 (PMP22) Expression/Activity (AID 1967; active = well fitted curve in the direction sought with a large enough effect in the signal ratio; the % refers to the signal ratio). A digest of the protocol: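 Mouse MSC80 Schwann cells carrying Pmp22 promoter–green click beetle luciferase plus EF-alpha–red luciferase control, dosed 24 h at 37 °C. Dual-filter luminescence, overlap-corrected; %Activity from green/red ratio normalised to untreated cells, concentration-response curves fitted.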

Test [16] addresses RecQ-like DNA helicase BLM (Homo sapiens) (UniProt P54132). Briefly: qHTS Validation Assay for Inhibitors of Bloom's syndrome helicase (BLM) (AID 2364). A digest of the protocol: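 50 nM BLM preincubated 15 min at room temperature with compound in pH 8.0 Tris buffer containing 2.5 ug/ml poly(dI-dC); started with 200 nM TAMRA/BHQ-2 forked duplex and 2 mM ATP (final). Unwinding read as TAMRA fluorescence increase, two reads 2 h apart.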

Test [17] in a line: qHTS Validation Assay to Find Inhibitors of Chronic Active B-Cell Receptor Signaling (AID 485345; active = well fitted curve in the direction sought with a large enough effect in the main read-out, with a control signal flat, not every such curve was filed as active). A digest of the protocol:
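TMD8 ABC-DLBCL cells stably carrying doxycycline-inducible IkappaBalpha–green luciferase fusion plus unfused red luciferase; compounds 46 uM to 3 nM, 4 h at 37C with doxycycline. Corrected green/red luminescence ratio normalized to 10 uM MG-132 and basal cell wells; curves fitted.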

The structures appear in SMILES notation. Records with an inconclusive call do not appear. Calls of active or inactive are those of the source. Unless noted, calls follow the shape of the dose curve; as a rule, active = well fitted curve in the direction sought with a large enough effect; inconclusive = small, poorly fitted or top-dose-only effect, or another doubt; inactive = no such curve, though single readings can be large; an effect the other way counts as inactive or inconclusive.

Sequence of Beta-2 adrenergic receptor (Homo sapiens) (P07550 whole entry, looked up): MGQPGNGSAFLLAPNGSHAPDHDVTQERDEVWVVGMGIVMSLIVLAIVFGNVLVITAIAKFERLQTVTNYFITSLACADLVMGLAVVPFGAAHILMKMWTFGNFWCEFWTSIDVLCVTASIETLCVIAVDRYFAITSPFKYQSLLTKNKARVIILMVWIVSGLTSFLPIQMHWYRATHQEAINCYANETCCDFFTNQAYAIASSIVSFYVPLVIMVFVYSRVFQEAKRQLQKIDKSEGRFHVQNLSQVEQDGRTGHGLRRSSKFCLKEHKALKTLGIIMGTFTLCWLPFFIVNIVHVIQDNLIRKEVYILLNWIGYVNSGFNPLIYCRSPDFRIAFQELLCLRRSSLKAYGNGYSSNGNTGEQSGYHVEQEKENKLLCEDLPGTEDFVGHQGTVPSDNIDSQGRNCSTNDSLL
Sequence of ATP-dependent DNA helicase Q1 (Homo sapiens) (P46063 whole entry, looked up): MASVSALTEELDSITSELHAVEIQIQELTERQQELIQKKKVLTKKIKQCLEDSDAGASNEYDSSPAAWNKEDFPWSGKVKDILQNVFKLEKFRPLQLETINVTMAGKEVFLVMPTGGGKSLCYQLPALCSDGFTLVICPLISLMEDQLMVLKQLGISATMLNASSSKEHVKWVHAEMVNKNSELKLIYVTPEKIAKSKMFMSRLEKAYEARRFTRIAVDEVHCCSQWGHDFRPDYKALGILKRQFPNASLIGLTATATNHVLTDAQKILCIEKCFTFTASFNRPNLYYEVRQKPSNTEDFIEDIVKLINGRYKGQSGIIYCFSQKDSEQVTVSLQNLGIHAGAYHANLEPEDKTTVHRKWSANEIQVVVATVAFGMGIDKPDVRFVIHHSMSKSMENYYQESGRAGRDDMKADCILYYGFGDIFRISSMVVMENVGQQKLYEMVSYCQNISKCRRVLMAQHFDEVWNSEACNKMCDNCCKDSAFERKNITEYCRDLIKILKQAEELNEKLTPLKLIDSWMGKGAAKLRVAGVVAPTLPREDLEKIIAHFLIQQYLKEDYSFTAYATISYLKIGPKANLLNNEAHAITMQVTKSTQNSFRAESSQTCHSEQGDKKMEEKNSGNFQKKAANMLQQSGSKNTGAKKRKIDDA
Sequence of DNA polymerase III PolC-type (Bacillus subtilis (strain 168)) (P13267 whole entry, looked up): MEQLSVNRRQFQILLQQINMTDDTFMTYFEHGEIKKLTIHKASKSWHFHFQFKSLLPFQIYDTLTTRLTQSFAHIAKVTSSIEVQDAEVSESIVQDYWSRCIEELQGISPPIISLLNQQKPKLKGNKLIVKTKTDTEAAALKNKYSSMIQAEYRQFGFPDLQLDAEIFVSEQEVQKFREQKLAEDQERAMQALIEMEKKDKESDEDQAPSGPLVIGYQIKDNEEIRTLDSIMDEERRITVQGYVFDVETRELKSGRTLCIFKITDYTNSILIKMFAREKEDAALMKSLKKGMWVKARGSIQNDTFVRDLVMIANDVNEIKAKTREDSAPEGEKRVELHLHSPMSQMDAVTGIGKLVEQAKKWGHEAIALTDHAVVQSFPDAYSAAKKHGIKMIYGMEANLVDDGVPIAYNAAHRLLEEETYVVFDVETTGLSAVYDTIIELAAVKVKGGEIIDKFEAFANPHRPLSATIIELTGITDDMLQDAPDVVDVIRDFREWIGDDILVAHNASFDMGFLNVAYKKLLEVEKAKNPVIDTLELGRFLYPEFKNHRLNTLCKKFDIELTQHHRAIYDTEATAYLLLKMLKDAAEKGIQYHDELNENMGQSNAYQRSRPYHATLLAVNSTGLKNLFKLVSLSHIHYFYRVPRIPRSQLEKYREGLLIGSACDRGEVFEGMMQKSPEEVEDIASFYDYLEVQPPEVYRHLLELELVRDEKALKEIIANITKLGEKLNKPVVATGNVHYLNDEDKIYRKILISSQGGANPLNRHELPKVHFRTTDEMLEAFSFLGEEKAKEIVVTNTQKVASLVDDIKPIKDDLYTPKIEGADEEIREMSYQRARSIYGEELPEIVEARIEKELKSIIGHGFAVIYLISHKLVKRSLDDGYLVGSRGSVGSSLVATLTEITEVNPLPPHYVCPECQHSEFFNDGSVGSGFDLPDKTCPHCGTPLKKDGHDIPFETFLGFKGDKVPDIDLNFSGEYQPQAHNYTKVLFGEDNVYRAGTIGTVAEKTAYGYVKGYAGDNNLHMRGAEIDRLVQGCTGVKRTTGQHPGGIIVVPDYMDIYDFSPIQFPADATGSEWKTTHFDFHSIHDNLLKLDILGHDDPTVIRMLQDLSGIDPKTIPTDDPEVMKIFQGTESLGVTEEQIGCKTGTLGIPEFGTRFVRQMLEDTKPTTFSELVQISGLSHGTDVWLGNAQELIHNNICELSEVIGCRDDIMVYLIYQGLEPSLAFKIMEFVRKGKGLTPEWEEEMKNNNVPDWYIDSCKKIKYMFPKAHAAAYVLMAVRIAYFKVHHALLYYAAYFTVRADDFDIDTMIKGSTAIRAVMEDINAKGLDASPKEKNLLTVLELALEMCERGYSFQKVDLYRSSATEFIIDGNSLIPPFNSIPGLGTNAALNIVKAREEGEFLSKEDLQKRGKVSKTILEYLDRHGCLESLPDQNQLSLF
Sequence of Ubiquitin carboxyl-terminal hydrolase 2 (Homo sapiens) (O75604 whole entry, looked up): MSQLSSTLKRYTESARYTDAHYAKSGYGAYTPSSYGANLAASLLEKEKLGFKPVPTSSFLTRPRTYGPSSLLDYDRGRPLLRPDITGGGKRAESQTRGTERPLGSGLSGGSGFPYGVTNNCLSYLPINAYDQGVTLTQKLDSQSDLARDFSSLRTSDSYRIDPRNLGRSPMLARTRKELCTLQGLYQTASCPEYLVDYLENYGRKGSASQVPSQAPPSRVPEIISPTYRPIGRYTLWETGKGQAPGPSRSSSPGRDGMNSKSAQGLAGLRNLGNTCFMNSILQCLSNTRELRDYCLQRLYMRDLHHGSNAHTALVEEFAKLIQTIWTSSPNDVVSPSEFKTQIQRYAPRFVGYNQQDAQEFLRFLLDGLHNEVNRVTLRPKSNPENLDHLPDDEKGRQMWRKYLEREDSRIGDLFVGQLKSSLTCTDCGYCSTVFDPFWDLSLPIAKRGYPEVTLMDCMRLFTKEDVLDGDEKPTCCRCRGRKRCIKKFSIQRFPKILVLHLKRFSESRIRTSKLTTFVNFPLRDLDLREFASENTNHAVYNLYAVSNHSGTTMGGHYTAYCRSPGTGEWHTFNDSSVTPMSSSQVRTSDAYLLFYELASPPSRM
Sequence of RecQ-like DNA helicase BLM (Homo sapiens) (P54132 whole entry, looked up): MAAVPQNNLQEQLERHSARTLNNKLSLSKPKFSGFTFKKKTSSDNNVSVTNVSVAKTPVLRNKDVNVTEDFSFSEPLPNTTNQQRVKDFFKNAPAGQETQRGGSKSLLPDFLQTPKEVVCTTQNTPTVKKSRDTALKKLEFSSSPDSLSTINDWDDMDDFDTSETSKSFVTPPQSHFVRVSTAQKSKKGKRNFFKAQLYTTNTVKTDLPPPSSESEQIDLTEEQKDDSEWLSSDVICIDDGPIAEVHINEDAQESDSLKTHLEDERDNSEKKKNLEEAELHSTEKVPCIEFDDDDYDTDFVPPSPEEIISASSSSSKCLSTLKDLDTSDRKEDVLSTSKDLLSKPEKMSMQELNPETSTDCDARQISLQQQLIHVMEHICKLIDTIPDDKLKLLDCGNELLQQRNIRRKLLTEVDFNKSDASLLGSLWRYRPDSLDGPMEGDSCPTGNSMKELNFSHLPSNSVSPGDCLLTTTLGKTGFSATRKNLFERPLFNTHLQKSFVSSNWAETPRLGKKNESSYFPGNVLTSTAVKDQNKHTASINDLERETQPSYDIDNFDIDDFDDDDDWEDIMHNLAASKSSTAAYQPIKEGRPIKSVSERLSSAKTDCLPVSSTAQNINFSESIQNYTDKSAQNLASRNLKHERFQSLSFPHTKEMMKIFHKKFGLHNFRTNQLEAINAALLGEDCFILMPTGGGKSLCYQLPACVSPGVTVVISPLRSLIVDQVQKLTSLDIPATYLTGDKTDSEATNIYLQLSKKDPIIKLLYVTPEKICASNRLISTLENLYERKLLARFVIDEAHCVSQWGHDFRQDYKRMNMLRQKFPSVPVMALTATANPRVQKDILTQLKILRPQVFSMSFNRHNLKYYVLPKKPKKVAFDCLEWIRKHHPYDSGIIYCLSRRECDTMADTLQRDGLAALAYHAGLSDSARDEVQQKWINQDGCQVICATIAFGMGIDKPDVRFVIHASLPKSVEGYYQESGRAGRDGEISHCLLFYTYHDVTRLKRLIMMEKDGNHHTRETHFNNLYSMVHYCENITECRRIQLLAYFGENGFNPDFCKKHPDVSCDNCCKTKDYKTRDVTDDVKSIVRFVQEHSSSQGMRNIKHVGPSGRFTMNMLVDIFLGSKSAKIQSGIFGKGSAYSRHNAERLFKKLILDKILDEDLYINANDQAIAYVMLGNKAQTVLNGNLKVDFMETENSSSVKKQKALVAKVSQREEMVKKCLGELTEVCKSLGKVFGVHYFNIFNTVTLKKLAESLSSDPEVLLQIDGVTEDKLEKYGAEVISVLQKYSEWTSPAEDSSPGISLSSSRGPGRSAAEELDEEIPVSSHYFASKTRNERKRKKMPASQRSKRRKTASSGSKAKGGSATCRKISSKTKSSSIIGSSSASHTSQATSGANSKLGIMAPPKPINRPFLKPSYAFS
Sequence of Tumor susceptibility gene 101 protein (Homo sapiens) (Q99816 whole entry, looked up, the tested form may be a part): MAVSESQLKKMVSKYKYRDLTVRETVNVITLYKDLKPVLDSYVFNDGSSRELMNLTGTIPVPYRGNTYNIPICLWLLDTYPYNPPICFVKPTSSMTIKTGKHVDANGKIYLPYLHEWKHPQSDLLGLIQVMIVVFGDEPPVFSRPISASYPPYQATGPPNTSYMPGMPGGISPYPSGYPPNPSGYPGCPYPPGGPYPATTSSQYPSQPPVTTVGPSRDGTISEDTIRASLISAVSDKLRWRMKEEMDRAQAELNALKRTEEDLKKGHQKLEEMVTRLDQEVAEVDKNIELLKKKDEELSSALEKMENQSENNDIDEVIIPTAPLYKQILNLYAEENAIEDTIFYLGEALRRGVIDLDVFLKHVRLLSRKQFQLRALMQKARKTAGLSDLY

As to `Oc1cc2c(cc1O)C(c1ccccc1)CNCC2` (stereo not given), the Potency result in [1], in [3], in [4], in test [6], in [7] and in [8] was “inactive” in each case. Besides, the Potency result in test [9] and in test [10] was “inactive” in each case. Besides, the Potency in test [2] is 11.2 µM (active). The call in test [5], in [11] and in [12] was inactive.
Turning to `COCc1nc2c([nH]1)c(=O)n(C)c(=O)n2CC(C)C`, the Potency result in [1], in test [13], in test [3], in [4], in [6] and in test [14] was “inactive” throughout. For the same compound, the Potency entry in test [7], in [8], in test [9] and in test [10] was “inactive” throughout. Besides, the outcome in test [5], in [11] and in test [12] was inactive.
As to `COc1cc(N)c(Cl)cc1C(=O)OCCN1CCCCC1`, the Potency entry in test [1], in test [13], in [3], in [4], in [6] and in [14] was “inactive” throughout. In addition, the Potency entry in test [7], in test [8], in test [9] and in [10] was “inactive” each time. Further, the result in [15], in test [5], in test [11] and in test [12] was inactive.
As to `NC(=O)c1cc[n+](CC2=C(C(=O)O)N3C(=O)[C@@H](NC(=O)[C@@H](c4ccccc4)S(=O)(=O)[O-])[C@H]3SC2)cc1`, the Potency entry in [1], in test [13], in test [3], in test [4], in test [16] and in test [6] was “inactive” each time. The Potency entry in [14], in [7], in test [8], in test [9] and in test [10] was “inactive” throughout. Also, the result in test [15], in test [5], in test [11], in [17] and in test [12] was inactive.
`COC(=O)[C@H](NC(=O)c1cc(-c2ccccc2)nc2ccccc12)c1ccccc1`: the Potency entry in [1], in [3], in test [4], in [6], in test [14] and in test [7] was “inactive” each time. The Potency result in test [8], in [9] and in test [10] was “inactive” each time. In addition, the Potency in [2] is 12.6 µM (active). Further, in [12], the result was inactive.
As to `O=c1onc2n1-c1cc(Br)ccc1OC2`, the Potency entry in test [1], in test [13], in test [3], in [4], in test [6] and in test [14] was “inactive” in each case. For the same compound, the Potency result in [7], in test [8], in test [9] and in [10] was “inactive” in each case. Besides, the compound was called inactive in test [5], in test [11], in test [17] and in test [12].
`Cc1nc2c(OCc3ccccc3)cccn2c1CC#N`: the Potency result in test [1], in test [13], in test [3], in test [4], in [6] and in test [14] was “inactive” in each case. In addition, the Potency result in test [7], in [8], in test [9] and in [10] was “inactive” in each case. In addition, the result in test [5], in test [11] and in [12] was inactive.
`Nn1nnc2ccccc21`: the Potency entry in test [1], in test [4], in [16], in [6], in test [14] and in test [7] was “inactive” each time. Besides, the Potency result in test [8], in test [9] and in test [10] was “inactive” in each case. Also, the Potency in test [2] was 17.8 µM (active). The outcome in test [5] and in test [12] was inactive.
In the case of `Fc1ccc(CN(C2=NCCN2)c2c(Cl)cccc2Cl)cc1`, the results for the Potency in [1] and in test [2] were 7.94 µM (active) and 3.55 µM (active), respectively. In addition, the Potency entry in test [3], in [4], in [16], in test [14], in test [8] and in [9] was “inactive” each time. In addition, the Potency result in test [10] was “inactive”. For the same compound, the compound was called inactive in test [5] and in test [17].
For the compound `COc1ccc(C(=O)NCc2cccnc2)cc1C(=O)NCc1cccnc1`, the Potency entry in test [1], in test [13], in [4], in [6], in [14] and in [7] was “inactive” each time. Moreover, the Potency result in test [8], in test [9] and in test [10] was “inactive” each time. For the same compound, the outcome in test [15], in test [5], in test [11], in test [17] and in test [12] was inactive.

These data come from PubChem BioAssay (NCATS).
